Results filed as inconclusive are left out. Calls of active or inactive are those of the source. The calls were made as follows: active = hit-call score of the fitted dose curve at least 0.9, where 1 is the maximum; inconclusive = response in the unintended direction; inactive = score below 0.9.

Sequence of AR (gene 367) (P10275 whole entry, looked up): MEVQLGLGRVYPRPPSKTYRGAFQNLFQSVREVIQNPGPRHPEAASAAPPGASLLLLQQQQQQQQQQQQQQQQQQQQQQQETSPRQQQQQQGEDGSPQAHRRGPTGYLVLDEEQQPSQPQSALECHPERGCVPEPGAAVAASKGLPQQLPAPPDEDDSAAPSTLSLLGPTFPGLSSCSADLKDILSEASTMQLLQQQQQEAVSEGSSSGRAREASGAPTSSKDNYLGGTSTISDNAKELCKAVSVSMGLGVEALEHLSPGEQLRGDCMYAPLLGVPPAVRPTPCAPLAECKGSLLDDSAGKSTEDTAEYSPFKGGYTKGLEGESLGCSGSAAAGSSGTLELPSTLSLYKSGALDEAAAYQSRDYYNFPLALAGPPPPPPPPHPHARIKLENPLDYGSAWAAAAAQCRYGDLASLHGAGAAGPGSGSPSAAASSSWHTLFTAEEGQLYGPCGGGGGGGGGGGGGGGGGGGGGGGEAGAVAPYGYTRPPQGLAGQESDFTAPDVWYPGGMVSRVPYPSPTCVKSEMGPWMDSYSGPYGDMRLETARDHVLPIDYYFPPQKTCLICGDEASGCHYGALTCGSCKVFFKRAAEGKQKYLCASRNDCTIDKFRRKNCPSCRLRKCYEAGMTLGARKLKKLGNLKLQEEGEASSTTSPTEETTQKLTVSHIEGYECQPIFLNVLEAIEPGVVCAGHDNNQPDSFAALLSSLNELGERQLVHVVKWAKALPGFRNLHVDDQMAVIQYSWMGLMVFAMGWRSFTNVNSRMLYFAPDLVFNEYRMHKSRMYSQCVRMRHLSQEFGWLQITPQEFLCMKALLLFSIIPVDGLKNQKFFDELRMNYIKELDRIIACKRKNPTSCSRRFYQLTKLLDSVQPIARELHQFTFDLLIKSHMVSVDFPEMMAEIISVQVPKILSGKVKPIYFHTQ

The assay has as its target AR (gene 367) (UniProt P10275). In words: ACEA_AR_antagonist_80hr: ACEA Biosciences xCELLigence Real-Time Cell Analysis on Androgen Receptor Antagonism for Proliferation (AID 2283787). The protocol:
ACEA_AR_antagonist is a cell-based, single-readout assay that uses 22Rv1, a human prostate cancer cell line, with measurements taken at 80 hours after chemical dosing in a 384-well plate, although TO5 and TO6 (mc0.srcf) used a 96-well plate. Differences in plate size can be ignored given data normalization.ACEA_AR_antagonist_80hr is one of two assay component(s) measured or calculated from the ACEA_AR assay. It is designed to make measurements of real-time cell-growth kinetics, a form of growth reporter, as detected with electrical impedance signals by Real-Time Cell Electrode Sensor (RT-CES) technology.Data from the assay component ACEA_AR_antagonist_80hr was analyzed in the positive analysis fitting direction relative to DMSO as the negative control and baseline of activity. Using a type of growth reporter, measures of the cells for loss-of-signal activity can be used to understand the signaling at the pathway-level as they relate to the gene AR. Furthermore, this assay endpoint can be referred to as a primary readout, because this assay has produced multiple assay endpoints where this one serves a signaling function. To generalize the intended target to other relatable targets, this assay endpoint is annotated to the nuclear receptor intended target family, where the subfamily is steroidal.
The xCELLigence system Multi-E-Plate stations were used to measure the time-dependent response to chemicals. Each compound was tested in an eight-point, 1:4 serial dilution series starting at a maximum final concentration of 100 uM. A maximum starting concentration of 0.5% DMSO was present in the 100 uM chemical samples and was diluted along with the test article dilution series. The screen was performed in biological duplicate using two separate, 96-well, E-Plates 96 for each dilution series (n = 2). Positive controls (MG132 and testosterone) and a negative control (assay media) were tested in quadruplicate on each testing plate. […] Reference compounds were tested with 8 concentrations with 1:5 serial dilutions. All screening was carried out by ACEA Biosciences, Inc. (San Diego, CA). 22Rv1 cells purchased from ATCC were maintained in media supplemented with 10% fetal bovine serum (FBS). Before screening, 22Rv1 cells were preconditioned in assay medium. Cells were then detached and seeded in E-Plates 96 in assay medium. After overnight monitoring of growth once every hour, compounds were added to […] cells and remained in the medium until the end of the experiment. Cellular responses were then recorded once every 5 min for the first 5 h, and once every hour for an additional 100 h.
Turning to `O=[N+]([O-])c1c(Cl)c(Cl)c(Cl)c(Cl)c1Cl`, the half-maximal activity concentration (AC50) was 74.6 µM (active).

Regarding `C#CCN1C(=O)COc2cc(F)c(N3C(=O)C4=C(CCCC4)C3=O)cc21`, the AC50 was 64.5 µM (active).

Turning to `CCC(C)(C)C(=O)OC1=C(c2ccc(Cl)cc2Cl)C(=O)OC12CCCCC2`, the outcome was inactive.

As for `O=S1OCC2C(CO1)C1(Cl)C(Cl)=C(Cl)C2(Cl)C1(Cl)Cl` (stereo unspecified), the AC50 is 9.11 µM (active).

As to `CCOC1Oc2ccc(OS(C)(=O)=O)cc2C1(C)C` (stereo unspecified), the half-maximal activity concentration (AC50) was 50 µM (active).

For the compound `Cc1[nH]c(=O)n(C(C)(C)C)c(=O)c1Cl`, the result was inactive.

In the case of `C[C@H]1[C@H](c2ccc(Cl)cc2)SC(=O)N1C(=O)NC1CCCCC1`, the half-maximal activity concentration (AC50) was 19.1 µM (active).

With `Oc1ccc(Cl)cc1Cc1ccccc1`, the AC50 is 11.2 µM (active).

For the compound `O=[N+]([O-])/N=C1\NCCN1Cc1ccc(Cl)nc1`, the compound was called inactive.

Consider `O=C(O)CCCOc1ccc(Cl)cc1Cl`, for which the call was inactive.

Consider `CCCN(CCC)c1c([N+](=O)[O-])cc(C(F)(F)F)cc1[N+](=O)[O-]`, for which the concentration at half-maximal activity (AC50) is 62.7 µM (active).

As usually defined, the AC50 is the concentration at which the activity in the assay is half-maximal.

Source of the values: PubChem BioAssay (EPA / NIEHS).
